The supplement of paper PMC11732987, “Enantioselective OTUD7B fragment discovery through chemoproteomics screening and high-throughput optimisation” (Communications Chemistry, 2025)

Columns and labels:
Test in all cases: log2 ratio of Biotin-Ahx-Ub-VS probe labelling (fragment/DMSO); higher = less target engagement (more negative = stronger competition), active = hit call of the paper (q ≤ 0.05, log2 ratio ≤ -1)
Conditions in all cases: compound concentration: 200 uM; treatment time: 3 h
USP42 = target: T1, USP42 (UniProt Q9H9J4)
T1 sequence (whole entry): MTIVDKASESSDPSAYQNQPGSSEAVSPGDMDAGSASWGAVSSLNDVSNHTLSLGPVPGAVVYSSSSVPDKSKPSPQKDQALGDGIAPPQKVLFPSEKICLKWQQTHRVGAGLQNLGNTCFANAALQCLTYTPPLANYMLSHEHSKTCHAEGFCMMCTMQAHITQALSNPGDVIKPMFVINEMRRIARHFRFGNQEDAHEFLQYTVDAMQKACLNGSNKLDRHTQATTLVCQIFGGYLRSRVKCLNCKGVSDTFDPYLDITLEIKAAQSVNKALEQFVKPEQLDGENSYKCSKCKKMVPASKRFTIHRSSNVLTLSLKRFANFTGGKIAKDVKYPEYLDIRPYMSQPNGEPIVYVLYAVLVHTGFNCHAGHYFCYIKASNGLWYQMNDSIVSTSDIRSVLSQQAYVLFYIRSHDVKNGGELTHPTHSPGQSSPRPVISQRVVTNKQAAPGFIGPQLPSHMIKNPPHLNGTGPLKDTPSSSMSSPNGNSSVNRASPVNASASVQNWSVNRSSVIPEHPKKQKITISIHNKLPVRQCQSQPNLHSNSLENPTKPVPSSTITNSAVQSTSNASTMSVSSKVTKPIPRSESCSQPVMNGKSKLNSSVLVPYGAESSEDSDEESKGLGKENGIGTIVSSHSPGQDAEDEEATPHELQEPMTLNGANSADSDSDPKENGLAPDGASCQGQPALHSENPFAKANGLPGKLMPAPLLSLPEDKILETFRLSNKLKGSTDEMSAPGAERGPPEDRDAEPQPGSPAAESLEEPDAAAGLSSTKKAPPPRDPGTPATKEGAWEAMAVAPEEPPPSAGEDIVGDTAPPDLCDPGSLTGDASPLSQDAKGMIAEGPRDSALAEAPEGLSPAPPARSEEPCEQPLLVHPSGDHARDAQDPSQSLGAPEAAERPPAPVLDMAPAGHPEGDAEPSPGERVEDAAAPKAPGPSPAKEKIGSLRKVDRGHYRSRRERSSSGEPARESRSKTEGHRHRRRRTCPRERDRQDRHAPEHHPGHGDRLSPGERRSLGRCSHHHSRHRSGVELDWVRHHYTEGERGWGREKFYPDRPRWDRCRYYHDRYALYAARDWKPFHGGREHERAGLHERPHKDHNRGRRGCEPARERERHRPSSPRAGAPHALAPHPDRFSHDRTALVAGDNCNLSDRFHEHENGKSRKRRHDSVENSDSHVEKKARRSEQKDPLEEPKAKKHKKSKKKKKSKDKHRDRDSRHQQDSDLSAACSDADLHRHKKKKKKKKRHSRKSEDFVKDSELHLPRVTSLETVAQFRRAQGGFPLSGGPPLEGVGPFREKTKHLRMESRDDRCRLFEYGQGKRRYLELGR
How it was run: (§1)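 The table lists average log2 ratios of fragment over vehicle, from an unpaired t-test on global-median-normalised Spectronaut label-free quantities. Proteins with ≥2 unique peptides were used. Samples were HEK293T lysate (495 µg) treated in triplicate with fragment at 200 µM or vehicle for 3 h, then with Biotin-Ahx-Ub-VS (0.5 µM final) for 1 h, with labelled DUBs NeutrAvidin-enriched and run by diaPASEF LC-MS/MS.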

USP46 = USP46 (UniProt P62068)
USP46, sequence (P62068 whole entry): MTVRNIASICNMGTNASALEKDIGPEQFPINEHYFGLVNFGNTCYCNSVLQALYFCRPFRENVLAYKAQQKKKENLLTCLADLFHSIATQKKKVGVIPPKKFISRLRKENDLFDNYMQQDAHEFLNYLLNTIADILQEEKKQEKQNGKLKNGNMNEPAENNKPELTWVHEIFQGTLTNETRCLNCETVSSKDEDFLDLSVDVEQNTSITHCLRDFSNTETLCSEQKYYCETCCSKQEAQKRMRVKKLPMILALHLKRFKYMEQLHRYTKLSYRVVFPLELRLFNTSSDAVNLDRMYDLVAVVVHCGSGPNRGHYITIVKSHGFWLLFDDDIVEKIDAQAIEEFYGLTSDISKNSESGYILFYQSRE
How it was run: as §1

USP47 = target: T2, USP47 (UniProt Q96K76)
T2 sequence (whole entry): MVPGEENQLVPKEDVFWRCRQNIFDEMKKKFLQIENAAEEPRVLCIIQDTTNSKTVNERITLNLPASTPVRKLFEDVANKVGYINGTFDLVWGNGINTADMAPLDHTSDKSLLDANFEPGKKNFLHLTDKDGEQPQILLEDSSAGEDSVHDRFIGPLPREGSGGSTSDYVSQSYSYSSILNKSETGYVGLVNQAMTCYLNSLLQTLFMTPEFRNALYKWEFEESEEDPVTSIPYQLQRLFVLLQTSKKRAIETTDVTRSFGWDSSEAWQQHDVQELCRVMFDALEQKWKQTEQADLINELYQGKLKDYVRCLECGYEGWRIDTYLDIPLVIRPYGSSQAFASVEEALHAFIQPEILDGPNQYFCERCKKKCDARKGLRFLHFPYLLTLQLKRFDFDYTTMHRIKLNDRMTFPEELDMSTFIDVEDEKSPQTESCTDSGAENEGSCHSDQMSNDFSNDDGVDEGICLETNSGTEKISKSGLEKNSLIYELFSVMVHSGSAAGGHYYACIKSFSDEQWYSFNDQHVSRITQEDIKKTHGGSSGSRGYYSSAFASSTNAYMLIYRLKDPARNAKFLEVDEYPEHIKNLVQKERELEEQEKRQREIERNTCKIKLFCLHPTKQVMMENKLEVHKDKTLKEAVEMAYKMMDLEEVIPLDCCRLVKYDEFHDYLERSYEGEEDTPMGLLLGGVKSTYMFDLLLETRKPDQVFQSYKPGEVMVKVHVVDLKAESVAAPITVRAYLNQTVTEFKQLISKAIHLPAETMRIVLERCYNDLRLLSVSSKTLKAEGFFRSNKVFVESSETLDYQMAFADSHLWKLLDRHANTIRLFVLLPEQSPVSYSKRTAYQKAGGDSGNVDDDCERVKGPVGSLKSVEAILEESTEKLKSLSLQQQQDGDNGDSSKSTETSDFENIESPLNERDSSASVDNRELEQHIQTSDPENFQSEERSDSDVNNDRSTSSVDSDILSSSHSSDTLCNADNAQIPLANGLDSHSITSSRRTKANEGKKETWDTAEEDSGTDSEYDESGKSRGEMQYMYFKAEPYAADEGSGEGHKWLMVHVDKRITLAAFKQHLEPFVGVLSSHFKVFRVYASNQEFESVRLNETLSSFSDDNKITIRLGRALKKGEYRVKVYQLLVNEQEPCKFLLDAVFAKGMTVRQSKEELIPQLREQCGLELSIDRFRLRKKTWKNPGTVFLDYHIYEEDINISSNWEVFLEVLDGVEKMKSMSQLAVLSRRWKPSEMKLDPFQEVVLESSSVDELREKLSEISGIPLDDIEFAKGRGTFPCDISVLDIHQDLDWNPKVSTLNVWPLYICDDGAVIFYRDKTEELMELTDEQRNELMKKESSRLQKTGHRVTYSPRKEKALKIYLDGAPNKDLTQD
How it was run: as §1

USP48 = target: T3, USP48 (UniProt Q86UV5)
T3 sequence (whole entry): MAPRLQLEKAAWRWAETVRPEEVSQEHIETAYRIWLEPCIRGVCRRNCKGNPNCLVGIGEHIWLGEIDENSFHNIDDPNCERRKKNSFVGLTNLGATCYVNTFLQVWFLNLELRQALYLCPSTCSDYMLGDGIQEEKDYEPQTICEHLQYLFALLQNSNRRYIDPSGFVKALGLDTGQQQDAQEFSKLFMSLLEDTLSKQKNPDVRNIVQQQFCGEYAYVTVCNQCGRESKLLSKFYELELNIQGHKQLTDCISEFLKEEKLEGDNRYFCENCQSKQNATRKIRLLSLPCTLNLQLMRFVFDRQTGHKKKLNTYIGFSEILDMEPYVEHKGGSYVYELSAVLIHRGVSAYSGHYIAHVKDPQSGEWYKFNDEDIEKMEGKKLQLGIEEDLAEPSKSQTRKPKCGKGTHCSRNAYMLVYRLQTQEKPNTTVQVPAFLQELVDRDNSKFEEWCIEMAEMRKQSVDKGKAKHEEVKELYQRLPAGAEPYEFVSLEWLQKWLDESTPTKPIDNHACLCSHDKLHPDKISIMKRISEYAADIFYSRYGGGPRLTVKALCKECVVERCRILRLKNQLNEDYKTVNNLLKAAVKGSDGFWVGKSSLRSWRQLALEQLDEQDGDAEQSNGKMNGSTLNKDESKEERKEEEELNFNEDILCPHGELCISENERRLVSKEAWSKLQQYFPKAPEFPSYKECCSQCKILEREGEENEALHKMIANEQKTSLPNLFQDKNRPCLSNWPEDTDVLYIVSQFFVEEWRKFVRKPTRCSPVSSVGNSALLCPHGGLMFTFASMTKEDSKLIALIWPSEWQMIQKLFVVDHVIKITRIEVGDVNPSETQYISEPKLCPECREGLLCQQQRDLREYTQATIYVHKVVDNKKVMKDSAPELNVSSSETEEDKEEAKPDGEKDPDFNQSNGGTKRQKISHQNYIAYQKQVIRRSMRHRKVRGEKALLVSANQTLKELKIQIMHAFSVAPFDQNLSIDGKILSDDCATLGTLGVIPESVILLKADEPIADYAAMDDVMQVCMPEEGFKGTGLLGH
How it was run: as §1

USP5 = target: T4, USP5 (UniProt P45974)
T4 sequence (whole entry): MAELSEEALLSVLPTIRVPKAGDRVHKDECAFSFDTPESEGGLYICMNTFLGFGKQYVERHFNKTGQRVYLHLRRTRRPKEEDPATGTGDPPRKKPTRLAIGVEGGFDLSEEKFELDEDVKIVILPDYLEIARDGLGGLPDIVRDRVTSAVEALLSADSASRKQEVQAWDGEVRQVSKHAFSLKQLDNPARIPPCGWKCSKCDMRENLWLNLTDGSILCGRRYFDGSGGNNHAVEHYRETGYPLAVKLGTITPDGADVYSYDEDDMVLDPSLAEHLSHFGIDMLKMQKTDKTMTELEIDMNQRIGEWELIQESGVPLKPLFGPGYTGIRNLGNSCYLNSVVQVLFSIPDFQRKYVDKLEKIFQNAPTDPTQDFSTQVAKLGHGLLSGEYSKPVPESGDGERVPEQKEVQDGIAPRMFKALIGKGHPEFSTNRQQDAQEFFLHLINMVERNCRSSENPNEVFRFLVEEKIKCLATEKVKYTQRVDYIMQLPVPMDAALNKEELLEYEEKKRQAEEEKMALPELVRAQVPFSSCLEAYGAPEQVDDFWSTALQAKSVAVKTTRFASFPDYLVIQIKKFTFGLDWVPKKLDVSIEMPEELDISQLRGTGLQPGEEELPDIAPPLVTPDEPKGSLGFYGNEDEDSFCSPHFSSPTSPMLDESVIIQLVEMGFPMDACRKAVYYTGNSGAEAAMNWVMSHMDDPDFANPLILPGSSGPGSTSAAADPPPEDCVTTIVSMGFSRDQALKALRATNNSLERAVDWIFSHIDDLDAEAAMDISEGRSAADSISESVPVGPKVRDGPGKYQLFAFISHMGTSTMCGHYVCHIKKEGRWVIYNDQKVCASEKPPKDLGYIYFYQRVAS
How it was run: as §1

USP54 = USP54 (UniProt Q70EL1)
USP54, sequence (Q70EL1 whole entry): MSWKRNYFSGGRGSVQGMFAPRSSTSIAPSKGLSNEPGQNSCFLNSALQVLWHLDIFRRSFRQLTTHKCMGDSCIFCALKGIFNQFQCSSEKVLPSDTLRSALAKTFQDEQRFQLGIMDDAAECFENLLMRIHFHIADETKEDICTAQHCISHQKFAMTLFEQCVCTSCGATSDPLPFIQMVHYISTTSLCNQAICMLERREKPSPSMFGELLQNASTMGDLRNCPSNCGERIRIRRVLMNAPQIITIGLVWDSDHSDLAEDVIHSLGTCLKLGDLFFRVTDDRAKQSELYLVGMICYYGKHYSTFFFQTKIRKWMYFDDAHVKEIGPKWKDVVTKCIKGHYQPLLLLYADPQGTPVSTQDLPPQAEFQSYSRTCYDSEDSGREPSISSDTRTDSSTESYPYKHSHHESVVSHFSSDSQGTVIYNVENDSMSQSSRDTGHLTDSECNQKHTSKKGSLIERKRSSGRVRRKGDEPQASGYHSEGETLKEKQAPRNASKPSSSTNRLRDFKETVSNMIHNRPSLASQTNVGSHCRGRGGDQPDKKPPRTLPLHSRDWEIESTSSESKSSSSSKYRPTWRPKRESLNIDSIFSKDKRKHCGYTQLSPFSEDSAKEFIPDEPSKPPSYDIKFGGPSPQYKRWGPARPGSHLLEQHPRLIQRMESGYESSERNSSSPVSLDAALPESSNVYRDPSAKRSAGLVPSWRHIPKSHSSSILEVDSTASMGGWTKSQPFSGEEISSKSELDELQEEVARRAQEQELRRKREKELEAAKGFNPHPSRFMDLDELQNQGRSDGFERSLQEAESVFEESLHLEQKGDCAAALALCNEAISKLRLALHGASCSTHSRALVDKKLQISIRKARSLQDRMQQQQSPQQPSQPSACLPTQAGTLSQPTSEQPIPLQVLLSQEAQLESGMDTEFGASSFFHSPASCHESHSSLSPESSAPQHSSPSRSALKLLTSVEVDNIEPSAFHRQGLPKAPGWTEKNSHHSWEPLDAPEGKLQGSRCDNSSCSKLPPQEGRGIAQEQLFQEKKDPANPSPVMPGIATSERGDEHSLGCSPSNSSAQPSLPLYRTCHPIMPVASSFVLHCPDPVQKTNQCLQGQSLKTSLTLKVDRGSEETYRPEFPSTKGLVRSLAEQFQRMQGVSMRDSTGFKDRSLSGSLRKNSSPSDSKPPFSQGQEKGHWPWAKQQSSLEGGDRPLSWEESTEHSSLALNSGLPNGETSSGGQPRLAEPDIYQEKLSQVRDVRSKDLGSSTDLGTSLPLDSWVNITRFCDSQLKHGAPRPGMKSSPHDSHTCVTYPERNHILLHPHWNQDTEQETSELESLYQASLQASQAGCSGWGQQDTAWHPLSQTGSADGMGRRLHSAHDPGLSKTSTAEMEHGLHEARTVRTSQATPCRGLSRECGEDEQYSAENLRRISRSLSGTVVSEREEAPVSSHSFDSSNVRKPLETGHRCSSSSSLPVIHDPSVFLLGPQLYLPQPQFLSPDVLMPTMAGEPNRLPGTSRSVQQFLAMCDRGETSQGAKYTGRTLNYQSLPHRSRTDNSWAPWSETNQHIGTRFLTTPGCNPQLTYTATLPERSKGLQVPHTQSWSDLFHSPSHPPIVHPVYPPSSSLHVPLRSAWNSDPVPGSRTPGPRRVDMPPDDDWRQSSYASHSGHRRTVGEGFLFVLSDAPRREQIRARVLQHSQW
How it was run: as §1

USP7 = USP7 (UniProt Q93009)
USP7, sequence (Q93009 whole entry, looked up): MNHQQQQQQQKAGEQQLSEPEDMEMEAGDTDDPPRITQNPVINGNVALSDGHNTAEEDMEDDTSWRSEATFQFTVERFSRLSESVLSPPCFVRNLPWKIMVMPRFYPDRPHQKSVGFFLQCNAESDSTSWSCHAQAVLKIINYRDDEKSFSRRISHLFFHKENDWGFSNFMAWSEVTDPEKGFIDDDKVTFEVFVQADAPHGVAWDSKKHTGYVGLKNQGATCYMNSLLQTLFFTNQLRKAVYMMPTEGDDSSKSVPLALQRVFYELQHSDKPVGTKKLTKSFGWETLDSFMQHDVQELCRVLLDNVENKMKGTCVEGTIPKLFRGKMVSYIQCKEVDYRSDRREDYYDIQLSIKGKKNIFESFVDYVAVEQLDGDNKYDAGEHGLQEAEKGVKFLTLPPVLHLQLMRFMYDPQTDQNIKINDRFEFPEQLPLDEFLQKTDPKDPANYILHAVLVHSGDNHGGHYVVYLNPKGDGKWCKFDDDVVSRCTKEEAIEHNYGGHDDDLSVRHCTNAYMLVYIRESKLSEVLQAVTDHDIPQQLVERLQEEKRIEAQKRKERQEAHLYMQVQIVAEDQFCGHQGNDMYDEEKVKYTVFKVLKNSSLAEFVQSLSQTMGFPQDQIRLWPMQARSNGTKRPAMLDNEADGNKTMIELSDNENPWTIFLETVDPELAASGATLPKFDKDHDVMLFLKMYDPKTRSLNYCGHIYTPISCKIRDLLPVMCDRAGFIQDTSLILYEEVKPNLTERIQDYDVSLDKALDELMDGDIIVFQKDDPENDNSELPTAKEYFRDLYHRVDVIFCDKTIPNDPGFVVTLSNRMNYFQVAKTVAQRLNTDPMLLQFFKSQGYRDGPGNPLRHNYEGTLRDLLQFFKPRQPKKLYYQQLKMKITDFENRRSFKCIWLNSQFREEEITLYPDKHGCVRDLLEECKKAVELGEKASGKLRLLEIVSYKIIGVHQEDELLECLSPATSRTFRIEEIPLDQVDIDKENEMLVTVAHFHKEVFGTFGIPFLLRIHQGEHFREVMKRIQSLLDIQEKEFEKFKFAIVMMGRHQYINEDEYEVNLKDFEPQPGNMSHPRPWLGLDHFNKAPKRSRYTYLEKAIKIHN
How it was run: as §1

USP8 = target: T5, USP8 (UniProt P40818)
T5 sequence (whole entry): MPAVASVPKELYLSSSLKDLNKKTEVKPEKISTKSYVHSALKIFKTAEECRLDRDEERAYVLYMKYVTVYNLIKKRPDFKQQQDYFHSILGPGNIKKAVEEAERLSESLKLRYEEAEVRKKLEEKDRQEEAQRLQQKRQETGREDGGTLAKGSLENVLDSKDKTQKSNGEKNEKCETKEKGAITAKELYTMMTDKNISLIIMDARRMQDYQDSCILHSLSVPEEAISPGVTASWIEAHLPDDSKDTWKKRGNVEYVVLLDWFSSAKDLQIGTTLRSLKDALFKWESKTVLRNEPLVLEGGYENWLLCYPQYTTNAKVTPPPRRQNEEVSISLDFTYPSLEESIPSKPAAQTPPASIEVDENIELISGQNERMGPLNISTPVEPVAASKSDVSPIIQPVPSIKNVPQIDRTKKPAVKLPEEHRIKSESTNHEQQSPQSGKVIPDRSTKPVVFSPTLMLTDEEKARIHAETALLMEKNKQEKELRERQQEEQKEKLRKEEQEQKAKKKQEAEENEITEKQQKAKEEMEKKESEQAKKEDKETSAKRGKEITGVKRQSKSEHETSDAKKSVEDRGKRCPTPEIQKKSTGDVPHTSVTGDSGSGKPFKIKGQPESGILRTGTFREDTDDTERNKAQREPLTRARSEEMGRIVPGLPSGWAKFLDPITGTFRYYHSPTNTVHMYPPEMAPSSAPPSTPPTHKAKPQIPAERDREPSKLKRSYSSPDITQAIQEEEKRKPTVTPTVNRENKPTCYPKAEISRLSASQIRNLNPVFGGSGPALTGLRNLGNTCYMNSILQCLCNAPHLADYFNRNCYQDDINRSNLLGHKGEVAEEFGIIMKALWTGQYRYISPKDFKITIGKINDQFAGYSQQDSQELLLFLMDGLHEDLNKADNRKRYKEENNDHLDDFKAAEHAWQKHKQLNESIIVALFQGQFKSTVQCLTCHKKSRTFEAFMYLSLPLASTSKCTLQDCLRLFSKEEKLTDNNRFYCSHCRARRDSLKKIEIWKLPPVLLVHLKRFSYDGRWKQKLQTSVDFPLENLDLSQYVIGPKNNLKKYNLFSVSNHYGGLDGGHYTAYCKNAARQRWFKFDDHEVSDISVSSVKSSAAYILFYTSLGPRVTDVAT
How it was run: as §1

USP9X = USP9X (UniProt Q93008)
How it was run: as §1

UniProt O00487 = target: UniProt O00487
UniProt O00487, sequence (O00487 whole entry): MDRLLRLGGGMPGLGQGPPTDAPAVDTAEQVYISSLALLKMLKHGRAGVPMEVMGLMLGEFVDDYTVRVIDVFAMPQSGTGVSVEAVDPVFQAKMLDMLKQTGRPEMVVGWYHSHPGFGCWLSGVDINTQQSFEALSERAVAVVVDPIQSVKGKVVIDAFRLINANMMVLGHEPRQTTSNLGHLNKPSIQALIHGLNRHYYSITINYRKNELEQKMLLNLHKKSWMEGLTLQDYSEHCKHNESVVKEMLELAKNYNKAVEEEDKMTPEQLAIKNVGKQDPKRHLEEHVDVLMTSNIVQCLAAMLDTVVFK
How it was run: as §1

Measured: log2 ratio of Biotin-Ahx-Ub-VS probe labelling

CN(Cc1nc2ccccc2[nH]1)C(=O)CCl.Cl
inactive: USP42 0.698 | USP46 -0.254 | USP47 -0.178 | USP5 0.118 | USP54 -0.517 | USP8 -0.0998 | USP9X -0.057 | UniProt O00487 -0.00224
active: USP48 -1.14 | USP7 -1.36
